Our source for the inhibition values is PubChem BioAssay AID588354 (The Scripps Research Institute Molecular Screening Center, 2011).

SMILES strings stand for the structures. The campaign covered roughly 360,000 compounds. About 430 (0.12%) were called active. The list comes from a sample in which actives are over-represented; it also holds similar structures and randomly drawn compounds. Values without a mark were called inactive.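 How the source made its calls: active means inhibition above the campaign mean plus 3 SD, with each screening campaign given its own cutoff (cut at about 60% in these data); inactive means the rest.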

Chain of Nuclear receptor coactivator 1 (Homo sapiens) (Q15788 whole entry, looked up, the tested form may be a part): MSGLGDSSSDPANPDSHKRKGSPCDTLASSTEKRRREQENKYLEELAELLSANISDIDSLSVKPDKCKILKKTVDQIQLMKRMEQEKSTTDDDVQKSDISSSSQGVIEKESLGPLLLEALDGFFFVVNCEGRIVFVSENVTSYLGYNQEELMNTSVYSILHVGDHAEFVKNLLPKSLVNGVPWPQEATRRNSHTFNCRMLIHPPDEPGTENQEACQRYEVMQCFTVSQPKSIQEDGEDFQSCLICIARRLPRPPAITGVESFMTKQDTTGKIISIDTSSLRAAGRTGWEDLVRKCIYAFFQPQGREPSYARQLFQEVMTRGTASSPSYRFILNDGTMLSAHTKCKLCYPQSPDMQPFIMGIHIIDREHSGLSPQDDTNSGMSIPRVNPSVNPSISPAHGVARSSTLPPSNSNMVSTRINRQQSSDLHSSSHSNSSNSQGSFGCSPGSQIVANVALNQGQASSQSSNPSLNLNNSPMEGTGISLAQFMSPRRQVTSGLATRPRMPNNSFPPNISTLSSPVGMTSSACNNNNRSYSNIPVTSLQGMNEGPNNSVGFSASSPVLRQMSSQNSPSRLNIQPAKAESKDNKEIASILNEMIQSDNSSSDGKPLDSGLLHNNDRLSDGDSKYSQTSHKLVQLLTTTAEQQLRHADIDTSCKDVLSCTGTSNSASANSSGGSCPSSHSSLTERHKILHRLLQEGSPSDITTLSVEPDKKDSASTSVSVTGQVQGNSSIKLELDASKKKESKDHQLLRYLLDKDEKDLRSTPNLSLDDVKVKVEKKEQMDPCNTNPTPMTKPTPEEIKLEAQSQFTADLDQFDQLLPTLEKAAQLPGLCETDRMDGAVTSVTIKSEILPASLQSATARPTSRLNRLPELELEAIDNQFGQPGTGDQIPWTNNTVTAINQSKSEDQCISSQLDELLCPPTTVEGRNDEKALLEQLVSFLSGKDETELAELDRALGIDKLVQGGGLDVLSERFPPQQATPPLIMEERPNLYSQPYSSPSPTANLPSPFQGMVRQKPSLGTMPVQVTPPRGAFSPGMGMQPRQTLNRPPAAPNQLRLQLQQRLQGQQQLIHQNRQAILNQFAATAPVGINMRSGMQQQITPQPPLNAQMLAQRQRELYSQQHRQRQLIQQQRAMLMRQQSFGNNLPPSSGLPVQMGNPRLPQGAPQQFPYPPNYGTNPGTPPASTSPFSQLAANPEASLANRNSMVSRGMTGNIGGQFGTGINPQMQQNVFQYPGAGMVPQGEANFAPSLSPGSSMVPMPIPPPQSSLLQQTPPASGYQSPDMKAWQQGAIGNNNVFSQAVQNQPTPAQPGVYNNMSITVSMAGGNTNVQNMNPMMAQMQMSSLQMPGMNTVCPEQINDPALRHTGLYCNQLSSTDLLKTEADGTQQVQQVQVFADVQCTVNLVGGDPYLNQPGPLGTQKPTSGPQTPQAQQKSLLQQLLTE

The experiment concerns the target Nuclear receptor coactivator 1 (Homo sapiens) (UniProt Q15788). Briefly: NCOA1 GAL4-fusion reporter inhibition – cell-based, luminescence, primary screen (AID 588354).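 Further: 0% = DMSO treated cells and 100% = gossypol at 36 µM.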 The following applies: HEK293 GAL4-SRC1 luciferase reporter, at 3.6 µM, stronger effect = higher value. In general terms: In a reporter assay the amount or activity of a reporter protein is the signal.
Usually inhibition stands for the change of the read-out against control, counted positive when it falls. Consider `CC1CCCC(C)N1/N=C/c1ccccc1OC(F)F` (stereo not given), for which the inhibition was -2.18%. In the case of `CC1CC(NC(=S)N(C)C)CC(C)(C)C1` (stereo not given) it was 0.06%; in that of `O=C(Nc1cccc(Cc2ccccc2)c1)Nc1ccc2nc([C@@H]3O[C@H](CO)[C@@H](O)[C@H](O)[C@H]3O)[nH]c2c1`, -1.54%. Take `CN(CCOc1ccc(Br)cc1)CC(=O)Nc1cccc(S(=O)(=O)NC2=NCCC2)c1`: the inhibition was -16.8%. For `CCCc1noc2c1/C(=N\O)CCC2`, the inhibition is 7.65%. With `CC12C(=O)N(n3cnnc3)C(=O)C1C1C=CC2C1` (stereo not given), the inhibition is -10.2%.

Consider `O=C(Nc1cc(-c2ccccc2)nn1-c1ccccc1F)c1ccc([N+](=O)[O-])cc1`, for which the inhibition was -16.9%. In the case of `CC1(NC(=O)CCS(=O)(=O)c2ccc(Cl)cc2)CCS(=O)(=O)C1` (stereo not given) it was -3.53%; in that of `Clc1ccc(Cn2ncc3c(NCc4cccnc4)ncnc32)cc1`, -4.66%. Consider `Cc1nnc(C)c2c(C)n(N)c(C)c12`, for which the inhibition was 3.29%.

Turning to `C=CC[C@H](CC(=O)OC(C)(C)C)C(=O)OC[C@H]1CCCN1C(=O)[C@H](CC=C)CC(=O)N(CCO)Cc1ccccc1`, the inhibition is -0.47%. As to `O=C(CN1C(=O)c2ccccc2S1(=O)=O)N1CCc2ccccc21`, the inhibition was 73% (active). `Cc1cc(NCc2cccnc2)no1`: the inhibition was 25.1%. `CN(C)S(=O)(=O)c1ccc(Oc2ccc(S(=O)(=O)N(C)C)cc2)cc1`: the inhibition was 21.5%. Take `COCCN(Cc1nc(-c2ccc(C(F)(F)F)cc2)no1)C(C)C`: the inhibition is -8.16%. Consider `CC(C)CCNC(=O)C(C)N(C(=O)Cn1nnc(-c2ccc(F)cc2)n1)C1CCCC1` (stereo not given), for which the inhibition was 5.49%. For `O=C(O)C1C2CC2CN1C(=O)c1ccc(Cl)cc1Cl` (stereo not given), the inhibition was 10.7%.

On to `C=CCn1c(SCc2cc(C(=O)OC)c(C)o2)nnc1-c1ccncc1`, for which the inhibition is -8.14%. In the case of `COc1ccc(NC(=O)CSc2nc(NS(=O)(=O)c3ccc(C)cc3)cc(=O)[nH]2)cc1` it was -19.6%; in that of `COc1ccc(OC)c(NC(=O)CN(C)CCOc2ccc(Br)cc2)c1`, -10.8%. On to `O=C(Nc1cc2c3c(c1)C1CCCC1CN3CC1CCCC21)c1ccc([N+](=O)[O-])cc1` (stereo not given), for which the inhibition was -2.56%. On to `C=CCN1C=C(C(=O)c2ccccc2)C(=O)CC1`, for which the inhibition was -2.55%.

Take `COc1cc(CN2CCNC(=O)C2CC(=O)NCCc2ncccc2C)cc(OC)c1` (stereo not given): the inhibition was 14.8%. Consider `O=C(c1ccc(F)c(S(=O)(=O)N2CCOCC2)c1)N(CCc1ccccc1)Cc1ccccc1`, for which the inhibition was -1.71%. In the case of `O=c1ccc2c(-c3ccccc3S(=O)(=O)O)c3ccc(O)c(O)c3oc-2c1O`, the inhibition is 13.4%. In the case of `CC(=O)NC1C(Oc2ccc(C=O)cc2)OC(COC(C)=O)C(OC(C)=O)C1OC(C)=O` (stereo not given) it was -13.2%; in that of `CC(C)(C)c1ccccc1NC(=O)CN1C(=O)NC2(CCCC2)C1=O`, -13.8%. In the case of `CC1(C)CN(Cc2cccnc2)C(=O)[C@H]1CC(=O)Nc1ccc(Br)cc1`, the inhibition is -2.09%. Turning to `COc1ccc(CN2CCC(c3nc4ccc(Cl)cc4[nH]3)CC2)cc1`, the inhibition is 2.53%. In the case of `COCOc1cc(O)c(C(=O)/C=C/c2ccc(OCOC)c(OCOC)c2)c(OCOC)c1` it was -3.45%.

Turning to `Cc1ccsc1C(=O)OCC(=O)NCCc1ccccc1`, the inhibition is -29.4%.

For `CC(C)(C)c1ccc(Oc2ccc(N)cc2)cc1`, the inhibition is 74% (active). Turning to `CC(=O)c1cccc(NC(=O)N2CCCC2C(=O)NCCC(C)C)c1` (stereo not given), the inhibition was -16%. Consider `N#CC1(NC(=O)COC(=O)CSc2ccc(F)cc2)CCCCC1`, for which the inhibition was 20.2%. In the case of `CC(C)(C)c1nc2ccccc2c(=O)n1N1C(=O)c2ccccc2C1=O`, the inhibition was 6.03%.

For `CCCNC(=O)C1(C)CCN(C(=O)c2ccccc2OC(F)(F)F)C1` (stereo not given), the inhibition was -5.22%. In the case of `CC(C)(C)NC(=O)C(c1ccco1)N(Cc1ccc2c(c1)OCO2)C(=O)Cn1nnc2ccccc21` (stereo not given) it was 11.9%.

`CN1CCN(C(=O)C(=O)c2cn(CC(=O)N3CCCC3)c3ccccc23)CC1`: the inhibition is -22.3%. Consider `O=C(CCn1c(=S)[nH]c2cc3c(cc2c1=O)OCO3)NCc1ccc(Cl)cc1`, for which the inhibition is 10%. Turning to `O=C(O)COCC(=O)NCc1csc2ccc(Cl)cc12`, the inhibition was 11.9%. `CCOc1ccc(S(=O)(=O)N2CCC(C(=O)NCC(=O)Nc3cccc(Cl)c3C)CC2)cc1`: the inhibition was -15%.

Consider `COc1ccc(-c2nnc(SCC(=O)Nc3cccnc3Cl)n2C)cc1`, for which the inhibition was 16.4%.

Regarding `CCN(CC)CCCNC(=O)c1c(O)c2cc(F)cc3c2n(c1=O)C(C)CC3` (stereo not given), the inhibition was -12.1%.

Consider `CC(C)(C)C(=O)NCCCNc1ccc([N+](=O)[O-])cc1`, for which the inhibition is -24.3%. In the case of `COC(=O)CNC(=O)c1ccc2c(c1)S(=O)(=O)c1ccccc1C2=O`, the inhibition is -9.27%.
